Source: PubChem
A3G deaminase = blocks human APOBEC3G single-stranded DNA deamination | Q9HC16 | recombinant A3G, ssDNA deamination FAM/TAMRA fluorescence | inhibition, % at 20 µM | 0.28% of 330,000 active | AID 493012;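 active = inhibition of at least 40% at 20 µM, with no more than 30% in the related APOBEC3A deaminase screen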;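 also: plate controls were DMSO wells with A3G for no effect and wells lacking A3G enzyme for full effect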
Target sequence (Q9HC16 whole entry, looked up): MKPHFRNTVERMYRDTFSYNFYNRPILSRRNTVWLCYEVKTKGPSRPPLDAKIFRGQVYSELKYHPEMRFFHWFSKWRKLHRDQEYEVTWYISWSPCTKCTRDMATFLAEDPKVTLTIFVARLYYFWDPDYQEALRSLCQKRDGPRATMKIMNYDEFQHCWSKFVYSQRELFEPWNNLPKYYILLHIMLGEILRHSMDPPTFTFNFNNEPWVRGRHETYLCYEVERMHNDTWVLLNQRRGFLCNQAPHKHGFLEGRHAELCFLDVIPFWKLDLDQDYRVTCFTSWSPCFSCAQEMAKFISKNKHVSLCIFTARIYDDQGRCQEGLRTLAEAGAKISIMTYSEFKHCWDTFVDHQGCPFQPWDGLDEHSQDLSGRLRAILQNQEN
M18AAP inhibitor = PfM18AAP enzyme inhibition | recombinant PfM18AAP, H-Glu-NHMec fluorogenic cleavage | inhibition, % at 7.35 µM | 1.2% of 290,000 active | AID 1822;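 active = inhibition above the campaign mean inhibition over all tested compounds plus 3 SD, cut at about 28% in these data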;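 also: 0% = plate median of test compound wells and 100% = 2 mM ZnCl2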
NRP1-CendR mod = modulators of CendR peptide binding to human neuropilin-1. inhibition, % at 25 µM. FAM-RPARPAR peptide binding to NRP-1, fluorescence polarization. 0.85% of 360,000 active;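 active = inhibition or corrected inhibition above about 18%, plus a signal ratio from 0.5 to 1.5, limit read from the data, passing the limit was not always enough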
ALR H2O2 inh = human ALR oxidase inhibition via reduced H2O2; P55789; purified ALR, DTT oxidation, H2O2 HRP-luminol luminescence; inhibition, % (no concentration beside the values); 3.8% of 290,000 active; AID 485317;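 active = mean replicate inhibition above about 79%, with every replicate also reaching it, limit read from the data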
Target sequence (P55789 whole entry, looked up): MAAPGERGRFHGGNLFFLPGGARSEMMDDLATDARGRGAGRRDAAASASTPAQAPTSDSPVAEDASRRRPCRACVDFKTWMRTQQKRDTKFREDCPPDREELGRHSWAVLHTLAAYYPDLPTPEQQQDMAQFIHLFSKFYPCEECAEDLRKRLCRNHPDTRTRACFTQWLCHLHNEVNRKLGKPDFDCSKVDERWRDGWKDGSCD
A3A deaminase = blocks human APOBEC3A ssDNA deamination | recombinant A3A, FAM/TAMRA ssDNA deamination fluorescence | inhibition, % at 20 µM | 0.41% of 330,000 active;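 active = at least 40% inhibition at 20 µM here, with at most 30% in a related deaminase screen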;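 also: plate controls were A3A with DMSO for no effect and wells lacking A3A enzyme for full effect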
Yeast superoxide = yeast age-related superoxide inhibition as caloric restriction mimetic. S. cerevisiae aged cells, superoxide DHE fluorescence; stronger effect = lower value. superoxide response (% of plate mean), % at 10 µM. 0.18% of 330,000 active. AID 2690;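 active = superoxide response under a set limit, about three screen SD below normal, cut at about 65% in these data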;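 also: yeast aged for seven days with compound at 30 °C before DHE staining; 100% = average MFI of all compound-treated wells on the plate with controls excluded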
* hit, by the source's call; i = inactive; . = no result given. Hits are enriched below; roughly 5.2% of the tested compounds scored in any of these assays.

SMILES | A3G deaminase | M18AAP inhibitor | NRP1-CendR mod | ALR H2O2 inh | A3A deaminase | Yeast superoxide
COCCN1CCn2c(nc3cc(NC(=O)c4ccc(OC)cc4)ccc32)C1 | -1 | -2 | -45 | -15 | -2 | 99
O=c1nc2n(c3sc4c(c13)CCCC4)C(CBr)CS2 (stereo not drawn) | -1 | -1 | -11 | 86* | 2 | 80
O=C(CSc1nncc2ccccc12)Nc1ccccc1 | -6 | -7 | -1 | 99* | 0 | 99
Cc1ccc(S(=O)(=O)N(C)CC(=O)Nc2ccccc2N2CCCC2)cc1 | -7 | . | 16 | 83* | 0 | 119
O=C(NC1CCCC1)c1cc(-c2ccc(Cl)c(Cl)c2)on1 | -5 | -12 | -1 | 0 | 1 | 101
CCOc1cc(-c2nc3ccccn3c2NCC2CCCO2)ccc1O (stereo not drawn) | -5 | 30* | -5 | 69 | -4 | 100
O=c1c(-c2ccc(O)cc2)coc2c([C@@H]3O[C@H](CO)[C@@H](O)[C@H](O)[C@H]3O)c(O)ccc12 | -5 | . | 24* | 99* | -2 | 94
Nc1c(C=C2C=CC(=O)C=C2)c(=O)nc2sc(CC(=O)N3CCOCC3)nn12 | -3 | -1 | -20 | 98* | -2 | 100
CC(=O)NN1C(=O)/C(=C2/Sc3ccccc3N2C)SC1=S | -2 | 1 | -21 | . | -2 | 110
CC(C)(C)c1csc(NC(=O)c2ccccc2O)n1 | 0 | -9 | 16 | 81* | -2 | 102
CCCC(=O)Nc1sc2c(c1C(=O)Nc1ccccn1)CCCC2 | -4 | 4 | 2 | 97* | -2 | 95
COc1ccc2c(c1O)-c1ccccc1CCN(C)C2 | 14 | 3 | 9 | 50 | 1 | 98
CCN1CCN(CCCNC(=O)c2ccc3c(c2)NC(=O)/C(=C\c2cccc(C)c2)S3)CC1 | -8 | 4 | 3 | -13 | -4 | 135
CCOC(=O)Cn1c(=S)[nH]c2c(oc3ccc(Cl)cc32)c1=O | -6 | 4 | 13 | 96* | -4 | 119
CC(=O)c1cc(CN2CCN(CC=C(C)C)C(CCO)C2)cs1 (stereo not drawn) | -5 | 6 | 6 | -21 | 0 | 105
O=C(NC1CCCCC1)N1CCN(c2ccc(Cl)cc2)CC1 | -1 | -5 | 7 | 99* | 0 | 103
CCCCN1CC[C@H]2C=CC[C@@H](C(=O)NCCc3ccccc3)[C@H]2C1=O | -2 | . | 14 | 1 | 1 | 105
Cc1ccc(S(=O)(=O)N/N=C/c2cccn2-c2ccc(Cl)cc2)cc1 | 0 | -9 | 0 | 32 | 5 | 102
Cc1n[nH]c(C)c1S(=O)(=O)N1CCC(C(=O)O)CC1 | -1 | 4 | -1 | -5 | 2 | 102
CCCCC(=O)NC(=S)Nc1cc([N+](=O)[O-])ccc1OC | -4 | -3 | 1 | . | -3 | 111
Cc1ccc(C(=O)N2CCCC(Nc3ccc(C)c(C)c3)C2)c(=O)[nH]1 (stereo not drawn) | 6 | -9 | 11 | 0 | -4 | 99
Nc1nnc(SCC(=O)Nc2nccs2)s1 | -7 | 0 | -8 | . | 0 | 84
O=C(NC1CC1)C1=C[C@@H](c2ccc3c(c2)OCO3)C[C@@H](OCCCCO)O1 | 3 | . | 28* | -13 | -3 | 100
CCCOC(=O)Nc1ccc(N2CCCCC2)cc1 | -4 | -26 | -13 | 97* | -4 | 108
Cc1ccc(/C=N/NC(=O)c2cccc(NC(=O)c3ccccc3Cl)c2)o1 | -2 | -8 | 12 | 0 | -3 | 99
SMILES | A3G deaminase | M18AAP inhibitor | NRP1-CendR mod | ALR H2O2 inh | A3A deaminase | Yeast superoxide
CC(C)CN1C(=O)c2ccccc2C1c1nnnn1-c1ccc2c(c1)OCCO2 (stereo not drawn) | . | . | -10 | . | . | .
CCCCN(C)CCNC(=O)c1cc2cc3ccc(OC)cc3nc2o1 | -4 | -3 | 21* | 3 | 0 | 104
Cc1ccc2c(c1)c1nnc(SCC(=O)Nc3ccc(N(C)C)cc3)nc1n2CC(=O)O | 10 | 18 | 12 | 100* | 7 | 100
CCC(COC)Oc1cc(NCc2ccccc2)c2ncn(C(C)C)c2c1 (stereo not drawn) | -10 | . | 2 | 83* | -8 | 109
COc1cnc(-c2ccccn2)nc1Oc1ccc(Cl)c2ccccc12 | -7 | 3 | 5 | -31 | -4 | 98
Cc1cccc(NCc2ccc([N+](=O)[O-])s2)c1 | -6 | 3 | 6 | 98* | -3 | 98
O=C(O)CCC(=O)NNC(=O)c1ccc([N+](=O)[O-])cc1 | -3 | -8 | 6 | . | 1 | i
Cc1cn(-c2cccnc2)c(C)c1CNC[C@H]1O[C@@H](n2cnc3c(N)ncnc32)[C@H](O)[C@@H]1O | -9 | . | -5 | 3 | -6 | 88
Cc1ccc2nc(N3CCN(C)CC3)c(C=O)c(=O)n2c1 | -3 | 14 | 22* | -21 | 2 | 96
CC(=O)Nc1ccc(NC(=O)CSc2nc3nc(-c4cccs4)cc(C(F)(F)F)c3c(=O)[nH]2)cc1 | -6 | 0 | -5 | 99* | 0 | 102
Cc1ccc(S(=O)(=O)/N=C2\C(=O)c3ccccc3C([O-])=C2n2cc[n+](CCC(C)C)c2)cc1 | -1 | 0 | 31* | -10 | 5 | 156
COc1cc(/C=C2\SC(=S)N(NC(=O)c3cccnc3)C2=O)ccc1O | -2 | 6 | -188 | 99* | 1 | 74
CCOC(=O)N1CCN(C(=O)c2ccc(Cl)c(S(=O)(=O)Nc3ccccc3)c2)CC1 | -9 | 1 | -4 | -5 | -4 | 97
Cc1ccccc1N/N=C1\CCCNC1=O | -7 | -19 | 3 | 34 | -6 | 96
Oc1ccc(Br)cc1CNc1cnc2ccccc2c1 | -5 | 2 | -5 | 55 | -7 | 96
CCOC(=O)/C(=N\Nc1ccccc1Cl)N(C)C1CCCCC1 | -3 | 1 | 14 | 99* | 3 | 91
CCn1c(=O)n(CC)c2cc(N3CCCC3)c(NC(=O)c3ccc(C)cc3)cc21 | -4 | 28* | 5 | 99* | -6 | 93
CN(C)S(=O)(=O)c1ccc(N2CCCC2)c(C(=O)N2CCN(S(=O)(=O)c3cccc(F)c3)CC2)c1 | -5 | . | -11 | . | -2 | 88
S=c1[nH]nc(-c2n[nH]c3c2CCC3)n1/N=C/C=C/c1ccco1 | 51 | 23 | -47 | 97* | 59 | 81
CCCNC(=O)Cn1nc(C(F)(F)F)c2c1CCC2 | -6 | 2 | -12 | 0 | -10 | 97
Cc1nnc(SCC(=O)Nc2cccc(C(F)(F)F)c2)[nH]c1=O | -3 | -6 | -2 | 98* | -3 | 98
